# D2 antag – HTS Assay for Allosteric Antagonists of the Human D2 Dopamine Receptor: Primary Screen for Antagonists; D(2) dopamine receptor (Homo sapiens), P14416; HEK293 TREx D2 cells, calcium flux, dopamine EC80; inhibition, % at 10 µM; actives 2% (n = 340,000); AID 485344, 2010; in the data active = inhibition above about 30%; inactive = below that, where a call was filed
# Target sequence (P14416 whole entry, looked up): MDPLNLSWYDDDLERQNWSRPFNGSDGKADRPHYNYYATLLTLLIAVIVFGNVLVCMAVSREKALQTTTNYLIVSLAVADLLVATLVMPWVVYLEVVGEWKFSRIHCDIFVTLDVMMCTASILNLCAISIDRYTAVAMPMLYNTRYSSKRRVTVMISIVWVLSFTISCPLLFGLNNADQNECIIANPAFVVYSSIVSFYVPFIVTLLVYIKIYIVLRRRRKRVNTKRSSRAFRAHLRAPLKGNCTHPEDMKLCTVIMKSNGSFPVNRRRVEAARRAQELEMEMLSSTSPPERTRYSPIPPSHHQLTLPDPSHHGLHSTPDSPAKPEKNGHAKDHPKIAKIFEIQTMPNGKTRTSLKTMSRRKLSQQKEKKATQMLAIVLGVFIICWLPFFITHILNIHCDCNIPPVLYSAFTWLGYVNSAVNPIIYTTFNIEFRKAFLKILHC
#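 Measurement of antagonist activity uses fluorescent calcium dye in inducible HEK293 T-REx D2 cells: 10 s baseline, compound addition with 180 s read, EC80 dopamine addition with a further 180 s read.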
# D2 PAM-1 – HTS Assay for Positive Allosteric Modulators of the Human D2 Dopamine Receptor: Primary Screen for Potentiators. actives 0.34% (n = 340,000). D(2) dopamine receptor (Homo sapiens), P14416. HEK293 T-REx D2, calcium flux, EC20 dopamine potentiation. potentiation, % at 10 µM;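 active = potentiation over 3 SD above the plate norm, cut at about 30% in these data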
#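 Calcium flux readout, no-wash dye, 1 read/s. Inducible HEK293 Trex D2 line, overnight 30 C. Compound alone 180 s (agonist flags), then EC20 dopamine, another 180 s to score potentiation.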
# D2 PAM-2 – Beta-Arrestin HTS for Positive Allosteric Modulators of the Human D2 Dopamine Receptor: Potentiators | potentiation, % (no concentration beside the values) | AID 624464, 2012 | DiscoveRx D2 beta-arrestin cells, luminescence, 90 min; 100% = 57 uM dopamine signal | actives 0.23% (n = 360,000) | D(2) dopamine receptor (Homo sapiens), P14416; in the data active = potentiation above about 50%
#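 D2 cells co-treated with compound plus 50 nM dopamine (EC20) for 90 min at 37 deg C to detect potentiation. Beta-arrestin recruitment was read as enzyme-fragment luminescence after 1 h at ambient temperature. Full response was set by 57 uM dopamine.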
# D2 ag-1 – HTS Assay for Allosteric Agonists of the Human D2 Dopamine Receptor: Primary Screen for Agonists | activation, % at 2 µM | HEK293 T-REx D2 cells, calcium flux agonist mode | actives 0.53% (n = 340,000) | D(2) dopamine receptor (Homo sapiens), P14416;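 active = activation over 3 SD above normal in the single-dose calcium agonist read, cut at about 30% in these data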
#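 Calcium-flux readout, 1 cycle/sec over 180 s following compound pin transfer, in inducible HEK293 Trex D2 cells (force-coupled); dopamine controls included. Positive calcium responses during this window marked compounds as potential agonists.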
# D2 ag-2 – Beta-Arrestin HTS for Positive Allosteric Modulators of the Human D2 Dopamine Receptor: Agonists; D(2) dopamine receptor (Homo sapiens), P14416; DiscoveRx PathHunter D2 beta-arrestin, luminescence, 90 min; 100% = 57 uM dopamine signal; activation, % (test concentration not listed); actives 0.084% (n = 360,000); AID 624465, 2012; in the data active = activation above about 40%
#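 Agonist mode: compounds alone added to overnight-plated D2 PathHunter cells for 90 min at 37 C, with 57 uM final dopamine (EC100) defining full response. Beta-arrestin recruitment detected by chemiluminescent reagent, read after 1 h at ambient temperature.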
# Hits are given with their value; i = inactive; nt = not tested or not shown. An excerpt weighted towards active compounds, which were near 2.4% of everything screened.
SMILES,D2 antag,D2 PAM-1,D2 PAM-2,D2 ag-1,D2 ag-2
CC(=O)Nc1ccc(C2=NNC(=Nc3ccc(S(=O)(=O)N4CCOCC4)cc3)SC2)cc1,43,i,i,i,i
CC(=O)N1C(C)(C)CC(=NOC(=O)c2ccccc2)CC1(C)C,i,i,i,i,i
C=CCSc1nnc2c(n1)OC(c1cccnc1)Nc1ccccc1-2 (stereo not given),i,i,53,i,i
CCOCCCNC(=O)C(=O)Nc1c2c(nn1-c1ccc(OC)cc1)CSC2,nt,i,nt,i,nt
COc1ccccc1OCC(O)CN1CCN(C(=O)c2ccccc2)CC1 (stereo not given),i,i,i,33,i
CCOc1ccc(-c2noc([C@@H]3O[C@H](CO)[C@@H](O)[C@H]3O)n2)cc1,nt,nt,i,nt,i
COc1ccc(N=Nc2nc3cc(Br)c(Br)cc3n2C)c(OC)c1,i,i,i,32.5,i
COc1ccccc1/C=C/CN1CCCC(CO)(CCc2ccccc2)C1 (stereo not given),71.4,i,i,i,i
CC(C)(C)c1ccc(NC(=O)c2ccccc2)c([N+](=O)[O-])c1,i,33.0,i,i,i
COc1cccc(C2C3=C(CC(C)(C)CC3=O)Nc3n[nH]c(C)c32)c1 (stereo not given),i,31,i,i,i
CCOC(=O)c1c(C)sc(-c2c(-c3ccc4c(c3)OCCO4)[nH]c3c2c(=O)n(C)c(=O)n3C)c1O,nt,i,nt,i,nt
CSc1ccc(/C=C/C(=O)OCC(=O)c2ccc[nH]2)cc1,50,i,i,i,i
COc1ccccc1/C=C/CN1CCC(Oc2ccc(C(=O)N3CCCC3)cc2)CC1,47,i,i,i,i
Cc1oc(-c2ccccc2F)nc1CSCC(=O)NCCc1ccccc1,nt,i,nt,nt,nt
CCOc1ccccc1NC(=O)Nc1cc(S(=O)(=O)N(C)C)ccc1C,nt,nt,i,nt,i
O=C(OCCN1C(=O)c2cccc3c(N4CCOCC4)ccc(c23)C1=O)c1cccc(Cl)c1,35,i,i,74,i
O=C(NCc1n[nH]c(=S)n1-c1cccc(Cl)c1)c1ccc(S(=O)(=O)N2CCCCC2)cc1,i,33,i,i,i
COC(=O)c1ccc(C(c2c(N)n(CC(C)C)c(=O)[nH]c2=O)N2CCN(c3ccccc3)CC2)cc1 (stereo not given),nt,nt,i,nt,i
CCc1ccc(NC(=O)c2cnn3ccccc23)cc1,42,i,i,i,i
O=C(O)CNCC1COc2ccccc2O1 (stereo not given),i,i,i,i,i
C/C(=N\NC(=O)c1c(Cl)c(C)nn1C)c1cccc(NC(=O)c2cccc(F)c2)c1,49.3,i,i,i,i
COc1ccc(Cl)cc1S(=O)(=O)n1cnc2ccccc21,79,i,i,i,i
Oc1c(CN2CCN(c3ccccc3)CC2)cc(Br)c2cccnc12,59,i,i,i,i
COc1ccccc1NS(=O)(=O)c1cccc(C(=O)NC2CCN(Cc3ccccc3)CC2)c1,101,i,i,i,i
CC(Oc1ccccc1)C(=O)Nc1nc2ccc(S(N)(=O)=O)cc2s1 (stereo not given),nt,i,nt,i,nt
COc1ccc(C(=O)c2cn(Cc3ccccc3)c3ccccc3c2=O)cc1OC,nt,i,nt,i,nt
O=C(Cn1nc(-c2ccccc2)c2cnc3ccc(F)cc3c21)NC1CCCC1,nt,nt,nt,i,nt
O=C(CCn1c(=O)sc2ccccc21)NCCC1=CCCCC1,37,i,i,i,i
CN(C)c1ncnc2c1C(c1ccccc1)C(C)(C)O2 (stereo not given),nt,nt,i,nt,i
Cc1ccccc1-n1nnnc1Sc1nnnn1-c1ccccc1,i,i,i,i,i

# Assay outcomes from PubChem.
